# Sampled rows, rich in hits. Any-hit rate of the full collection: about 4.1%.
# GRIN3A LBD mod: modulators (binders) of human NR3A ligand-binding domain; NR3A LBD differential scanning fluorimetry, Tm shift; 0% = protein alone, 100% = glycine-bound protein; Tm shift relative to glycine control, % at 25 µM; 2.5% of 340,000 active;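 active means melting temperature shift of at least 10% of the positive control shift, at one fixed dose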
# pCIP destab: p/CIP protein destabilization; Q05BA5; F442A p/CIP-EGFP cells, EGFP fluorescence, 16 h; decrease of EGFP signal, % at 10 µM; 0.01% of 290,000 active;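 active means EGFP signal decrease of at least 30% at 10 µM or well 3 SD below plate mean, unless failing retest; inactive means the rest, including hits failing retest or dose response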
# beta cell repl: induces beta-cell replication in MIN6 cells; 0.29% of 330,000 active; proliferation, % at 10 µM; MIN6 cells proliferation, ATPlite luminescence, 48 h; cells starved in 0.2% serum; 100% = growth in 10% serum;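 active means compounds whose signal lies at least 3.5 SD above the mean of all wells on their plate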;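 further: 0% = DMSO-treated cells in low-serum medium and 100% = 10% serum control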
# MPTP inh: inhibitors of mitochondrial permeability transition pore; AID 602449; inhibition, % at 10 µM; 1.4% of 360,000 active; isolated mouse mitochondria, Ca2+ swelling absorbance, 30 min;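 active means inhibition of 50% or more, scaled per plate between neutral and stimulator controls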;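 further: 0% = DMSO wells given calcium and 100% = 1 mM EGTA wells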
# FAS TE block: blocks the thioesterase domain of human fatty acid synthase; AID 602261; recombinant FAS-TE, OMFH fluorogenic substrate, fluorescence endpoint; P49327; 0.67% of 360,000 active; inhibition, % at 15 µM;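 active means compounds whose normalised, plate-corrected inhibition of enzyme fluorescence in the single-dose primary screen is 50% or more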;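 further: 0% = DMSO with enzyme and 100% = substrate without enzyme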
# * marks the source's active call; other numbers are inactive results; nt = no result shown.
SMILES,GRIN3A LBD mod,pCIP destab,beta cell repl,MPTP inh,FAS TE block
CCn1c(=S)sc2c(=O)n(CC(=O)Nc3ccccc3OC)c(C)nc21,-6.6,6.9,-1.7,-0.6,37.7
O=C(CSc1nccc(-c2cccs2)n1)Nc1ccc(Cl)cc1,25.6*,-26.6,-1.5,10.2,31.2
Cc1ccc(NC(=O)Cn2nnc(C(=O)NCc3cccs3)c2N)cc1F,32.4*,9.6,-1.3,-2.8,-4.2
COc1cccc(CNC(=O)[C@@H]2CCCN2C(=O)[C@H]2CCCCN2C(=O)c2cccc(Cl)c2)c1,nt,nt,nt,-0.4,-3.4
N#Cc1ccc(/C=C/C(=O)c2ccccc2)cc1,12.1*,7.7,-4.8,0.2,-2.0
COc1ccc(C(=O)Nc2ccc(C(=O)NCCc3ccccc3)cc2)cc1,22.0*,-11.6,-1.2,0.4,-2.9
Cc1noc(C)c1-c1ccc(C(=O)NCc2ccc(Cl)cc2)c2occc12,nt,nt,nt,-0.4,13.3
Cc1ccc(-c2noc(CCC(=O)Nc3ccc(C)cn3)n2)cc1,11.4*,-8.7,0.2,3.1,-5.0
CCOC(=O)c1ccc2[nH]c3c(c2c1)CCCC3,-9.0,-26.5,-3.7,0.1,13.2
CC(C)c1ccc(NS(=O)(=O)c2ccc(Cl)nc2)cc1,-17.9,-7.1,-1.1,11.3,14.0
Cc1ccc(NC(=O)N/C=C/c2ccc(Cl)cc2)cc1,16.4*,-25.6,-0.2,-0.4,0.4
S=C(NCc1cccs1)Nc1ccccc1Cl,-6.2,-20.9,5.3,2.4,-6.6
COc1ccc2c(c1)[C@H]1[C@H](CO2)[C@H](c2ccccc2)[C@]2(C)C(=O)Nc3cc(C)ccc3C(=O)N12,-0.8,nt,-5.7,0.1,36.4
CSc1ccc(Cl)c(C(=O)OCC(=O)NC2CC2)c1,11.7*,-7.4,1.7,-3.7,-6.3
COc1ccc(OC)c(NC(=O)C23CCC(C)(C(=O)C2)C3(C)C)c1 (stereo unspecified),10.8*,-17.5,-2.6,-1.7,-5.4
CCc1ccc(OCC(=O)Nc2ccc(N3CCN(C(=O)c4ccccc4)CC3)cc2)cc1,1.6,-8.2,1.6,2.3,14.9
COc1ccc(C=O)c(-c2c(CCO)sc3ccccc23)c1,nt,nt,nt,-0.7,-1.6
OC[C@@H]1CC[C@@H](Cc2ccc(-c3ccccc3)cc2)O1,-2.0,nt,nt,-0.9,-4.2
CN=C1CC(SC)=C1c1ccc(C)cc1,18.7*,-0.3,0.9,-3.5,-9.8
COc1ccc(OC)c(-c2cc(C(=O)Nc3ccccc3C(N)=O)c3ccccc3n2)c1,10.9*,nt,-3.6,0.5,20.4
CC1CC(C)CN(S(=O)(=O)c2ccc(C(=O)OCC(=O)Nc3ccccc3)cc2)C1 (stereo unspecified),nt,nt,nt,0.0,-2.2
O=C(Cn1nc(-c2ccco2)ccc1=O)Nc1cc(Cl)ccc1Cl,0.1,-0.8,-2.9,0.2,29.2
Cc1nc2ccccc2n1C(c1cccnc1)c1nc2ccccc2[nH]1 (stereo unspecified),nt,nt,nt,-0.8,nt
O=[N+]([O-])c1ccc(S(=O)(=O)Nc2ccncc2)cc1,0.1,-0.1,-2.1,0.0,-3.8
O=C(NN=Cc1ccc2c(c1)OCO2)c1ccccc1,-0.8,nt,nt,-0.4,-5.4
SMILES,GRIN3A LBD mod,pCIP destab,beta cell repl,MPTP inh,FAS TE block
Oc1ccccc1C=NNc1nc2ccccc2s1,30.6*,nt,nt,20.2,7.0
O=C(CCN1C(=O)/C(=C/c2ccc(F)cc2)SC1=S)NCCc1ccc(O)cc1,15.5*,-15.0,1.1,6.6,16.1
NS(=O)(=O)c1ccc(NC(=S)NC2CCCCCC2)cc1,-8.9,-17.1,-2.4,-0.4,-5.9
OCCOC1CCCc2oc(-c3ccccc3)c(C#CC3(O)CCCCC3)c21 (stereo unspecified),nt,nt,nt,-1.3,4.0
C[C@@H]1CN([C@H](C)CO)C(=O)c2cc(NC(=O)Nc3cccc4ccccc34)ccc2O[C@H]1CN(C)Cc1ccc(C(F)(F)F)cc1,22.8*,nt,-4.9,-0.3,9.3
Nc1nc(-c2ccccc2)nc2sc3c(c12)CCCC3,13.7*,-1.1,0.0,0.2,16.1
COc1ccc(S(=O)(=O)N(C)CC(=O)NCCC2=CCCCC2)cc1,-2.2,-2.0,-1.9,-1.9,-3.8
COc1ccc(-c2ccc([C@H]3[C@H]4C=CC[C@@H](C)[C@@H]4C(=O)N3Cc3ccccc3)c(F)c2)cc1,15.7*,4.7,-7.9,-0.5,20.3
CC1=C(C(=O)Nc2ccccc2)C(c2ccco2)C(C#N)=C(SCC(=O)Nc2cccc(C)c2C)N1 (stereo unspecified),-0.6,-1.6,-4.7,3.0,7.8
Cc1cc(OCC(=O)OCC(=O)N(Cc2ccccc2)C(C)(C)C)ccc1Cl,nt,nt,nt,-2.3,21.1
COc1ccc(C(=O)O/N=C(\N)c2cccc(C)c2)cc1OC,18.4*,3.6,-3.9,0.6,-0.3
Cc1ccc(NC(=O)COC(=O)COc2ccc(Cl)cc2)c([N+](=O)[O-])c1,-2.1,2.2,-3.6,1.4,-2.2
CO/N=C(\C)c1ncc(C(F)(F)F)cc1N1CCOCC1,-0.1,-16.3,3.1,5.5,0.2
O=C(NN=Cc1ccc2c(c1)OCO2)c1ccncc1,25.1*,nt,nt,-1.9,-6.3
O=C(NCc1ccc(F)cc1)c1cc(C2CCCN(C(=O)CCCc3ccccc3)C2)on1 (stereo unspecified),nt,nt,nt,-0.9,9.3
CCc1cc(-c2[nH]ncc2-c2ccc3c(c2)OCO3)c(O)cc1O,23.9*,-11.7,-3.7,5.3,-157.4
CN=C(Nc1cc(Cl)ccc1Cl)SC1CC(=O)N(c2ccc(C(=O)OC)cc2)C1=O (stereo unspecified),13.6*,2.3,-4.1,-1.2,9.9
COc1ccc2nc(NC(=O)c3ccc4ncsc4c3)sc2c1,26.3*,-8.5,-3.4,0.6,-9.3
CS(=O)(=O)c1ccc(C(=O)Nc2nc(-c3ccco3)c(-c3ccco3)s2)cc1,19.3*,nt,-0.4,1.5,9.2
CCCCCCOC(=O)C1=C(C)NC(=O)NC1c1ccc(O)cc1 (stereo unspecified),-2.1,7.6,-1.4,2.7,0.9
CN1CCN(C(=O)c2cc(S(=O)(=O)Nc3ccccc3F)c(Cl)cc2Cl)CC1,-0.4,5.7,2.6,0.7,-1.8
CCOc1ccc(Br)cc1S(=O)(=O)Nc1cccc(S(=O)(=O)N(C)c2ccccc2)c1,11.9*,0.2,-4.6,32.6,35.8
COc1ccc(NC(=O)c2cccc(N3C(=O)C4C5C=CC(C6CC56)C4C3=O)c2)cc1 (stereo unspecified),22.6*,6.0,-1.6,1.2,8.5
Cc1ccc(NC(=O)CC2S/C(=N/N=C/c3c[nH]c4ccccc34)NC2=O)cc1 (stereo unspecified),11.4*,11.7,0.6,-31.3,0.7
CCCCNC(=O)C(NC(=O)c1cccs1)C(=O)c1ccccc1 (stereo unspecified),nt,nt,nt,11.4,nt
O=C(N/N=C/c1ccc(-c2ccc(Br)cc2)o1)c1ccc2c(c1)OCO2,10.8*,-10.8,-3.7,2.3,1.8
NS(=O)(=O)c1ccc(NC(=O)COC(=O)c2ccc(S(=O)(=O)N3CCOCC3)cc2)cc1,14.0*,nt,-1.7,-0.4,-5.2
Cc1onc(-c2ccccc2)c1C(=O)OCC(=O)Nc1cccc(Cl)c1,13.2*,nt,-2.5,12.2,41.2
O=C(CSc1ccccc1)Nc1ccc(N2CCOCC2)c(F)c1,-38.6,13.1,-2.1,-2.6,0.3
O=C(OCc1ccccc1)N1C=CCC[C@@H]1c1c(Cl)cccc1Br,nt,nt,nt,1.6,13.5

# High-throughput results: PubChem BioAssay, Sanford-Burnham Center for Chemical Genomics
